In PubChem BioAssay:
Where “and” joins values, the source holds several entries; their conditions need not be identical. Equal entries are not always repeated. A structure can be active in one record and inactive in another. Calls of active or inactive are those of the source.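 The calls were made as follows, unless noted: active = inhibition at or above 50% relative to wild type and mutant plate controls; inactive = inhibition below 50%.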

Legend:
[1] = loss of swimming-algae plug formation – whole organism, Chlamydomonas reinhardtii, WT vs cilia-less mutant, absorbance, 96-well, primary screen (AID 463189); conditions: Chlamydomonas reinhardtii gravitaxis, OD600 absorbance, 2 days; at 10 µM; stronger effect = higher value;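 also: 0% = wild type cc124 cells in DMSO and 100% = ciliumless bld1 mutant cells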
[2] = reduction of polyQ htt aggregates in cells – imaging, exon1htt(103Q)mCFP cells, high-content imaging, primary screen (AID 483;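 active = visual image review flags a hit and inhibition of aggregation exceeds 20%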;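 also: compound exposure lasted 3 days before fixation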;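 as to nuclei count: percent of the per-plate median nuclei count of sample wells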); conditions: exon1htt(103Q)mCFP cell line, aggregate imaging, at 2 µM; inhibition of aggregation: stronger effect = higher value; nuclei count: measured here: cell count, toxicity
[3] = endothelial E-selectin expression blockers – imaging, HUVEC, immunofluorescence, MLSMR starter and 10KST1 sets, primary screen (AID 487;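 active = visually confirmed hit in the image check and inhibition above 20%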;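 as to inhibition: signal is fraction of cell area covered by stained E-selectin grains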;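 as to nuclei count: 100% = median nuclei count of all wells on the same plate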); conditions: HUVEC TNFalpha-induced E-selectin immunofluorescence imaging, at 2 µM; inhibition: stronger effect = higher value; nuclei count: measured here: cell number, toxicity
[4] = Primary imaging screen for DUSP6 inhibitors that restore phospho-Erk in transfected HeLa cells, chemical complementation (AID 609;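 active = compounds giving at least 50% inhibition in the cell-based MKP-3 phosphatase rescue imaging test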;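 as to inhibition: phospho-Erk level distribution per well compared with pooled transfected vehicle control wells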); conditions: HeLa MKP-3 transfected, phospho-Erk imaging KS statistic, at 10 µM, cells stimulated with TPA for 15 min
[5] = target: Dual specificity protein phosphatase 6 (Homo sapiens) (UniProt Q16828); experiment: as above; conditions: HeLa MKP-3 transfected, phospho-Erk imaging KS statistic; at 10 µM; stronger effect = higher value; cells stimulated with TPA for 15 min
[6] = target: Voltage-gated potassium channel subunit beta-2 (Rattus norvegicus) (UniProt P62483); experiment: inhibitors of rat Kvbeta2 reductase activity – biochemical, NADPH fluorescence, primary screen (AID 622;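 active = fluorescence slope higher than the sample average by over 3 SD, cut at about -0.22 in these data, passing the limit was not always enough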;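 also: slope of raw intensity against log time taken from 70 to 1610 s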); conditions: recombinant KvBeta, 4-cyanobenzaldehyde reduction, at 10 µM, stronger effect = higher value
[7] = target: Voltage-gated potassium channel subunit beta-2 (Rattus norvegicus) (UniProt P62483); experiment: enhancers of rat Kvbeta2 NADPH turnover – biochemical, NADPH fluorescence, primary screen (AID 623;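 active = NADPH fluorescence slope more negative than the mean of all samples by about 3 SD, 99.7% confidence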;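 also: fluorescence intensity change per second fitted from 20 to 320 s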); conditions: Recombinant KvBeta, NADPH fluorescence decrease slope, 10 min; at 10 µM; stronger effect = lower value
[8] = target: Alpha-2C adrenergic receptor (Homo sapiens) (UniProt P18825); experiment: compounds altering alpha2C-coupled GIRK flux – cell-based, HEK293 alpha2C/GIRK1/2, thallium flux, primary screen (AID 624;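 active = fluorescence slope after compound addition differing from the mean of all screened samples at 99.7% confidence, in either direction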;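 also: slope of fluorescence ratio to pre-addition baseline per second over 15 to 24 s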); conditions: thallium flux BTC fluorescence, at 10 µM, actives lie on both sides
[9] = blockers of RIG-like receptor reporter activation – cell-based, Sendai virus stimulus, luciferase, 10K MLSCN set, TLR/RLR signaling modifier project, primary screen (AID 602276;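 active = inhibition at or above 50% at 10 µM; inactive = inhibition below 50%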;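 also: firefly luciferase from ISG56 promoter only with Renilla not read in this screen; 0% = Sendai virus plus DMSO and 100% = medium plus DMSO without virus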); conditions: HEK293 RL24 IRF3 luciferase reporter, at 10 µM, stronger effect = higher value
[10] = TLR3 IRF3 reporter activation blockers – cell-based, poly I:C stimulus, luciferase, 10K MLSCN set, primary screen (AID 602277;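 active = inhibition of the reporter signal at or above 50%; inactive = inhibition below 50%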); conditions: HEK293-TLR3 RL24 IRF3 luciferase reporter, at 10 µM, stronger effect = higher value
[11] = inhibitors of larval lipid processing in zebrafish, primary screen, whole organism, PED6 fluorescence, gall bladder and intestine (AID 686;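 active = a full or partial loss of lipid-probe fluorescence in the fish gall bladder, intestine or both, judged by eye; inactive = no fluorescence loss, or compound toxic to the fish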;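 also: larvae 5 to 7 days old with five fish per well; signal comes from phospholipase A2 cleavage of quenched PED6 carried via bile; overnight exposure to compound and PED6 before scoring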); conditions: Zebrafish larvae PED6 lipid processing, fluorescence scoring; screened at 20 µM (by protocol)
[12] = measured here: cell density z-score
[13] = measured here: nuclear c-Myc green intensity z-score
[14] = measured here: nuclear pErk red intensity z-score, stronger effect = higher value

Chain of Alpha-2C adrenergic receptor (Homo sapiens) (P18825 whole entry, looked up): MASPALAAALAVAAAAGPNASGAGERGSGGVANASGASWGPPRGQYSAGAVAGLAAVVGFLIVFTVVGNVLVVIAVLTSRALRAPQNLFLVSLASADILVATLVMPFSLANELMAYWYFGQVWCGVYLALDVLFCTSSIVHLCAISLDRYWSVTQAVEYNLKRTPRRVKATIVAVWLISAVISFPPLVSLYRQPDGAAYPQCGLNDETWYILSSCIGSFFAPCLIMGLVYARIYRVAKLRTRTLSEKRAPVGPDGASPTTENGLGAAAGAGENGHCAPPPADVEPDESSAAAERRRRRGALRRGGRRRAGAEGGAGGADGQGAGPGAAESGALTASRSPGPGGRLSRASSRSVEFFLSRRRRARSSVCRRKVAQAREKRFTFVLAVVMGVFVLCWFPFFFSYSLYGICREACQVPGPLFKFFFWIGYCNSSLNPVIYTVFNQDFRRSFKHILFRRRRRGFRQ
Chain of Dual specificity protein phosphatase 6 (Homo sapiens) (Q16828 whole entry, looked up): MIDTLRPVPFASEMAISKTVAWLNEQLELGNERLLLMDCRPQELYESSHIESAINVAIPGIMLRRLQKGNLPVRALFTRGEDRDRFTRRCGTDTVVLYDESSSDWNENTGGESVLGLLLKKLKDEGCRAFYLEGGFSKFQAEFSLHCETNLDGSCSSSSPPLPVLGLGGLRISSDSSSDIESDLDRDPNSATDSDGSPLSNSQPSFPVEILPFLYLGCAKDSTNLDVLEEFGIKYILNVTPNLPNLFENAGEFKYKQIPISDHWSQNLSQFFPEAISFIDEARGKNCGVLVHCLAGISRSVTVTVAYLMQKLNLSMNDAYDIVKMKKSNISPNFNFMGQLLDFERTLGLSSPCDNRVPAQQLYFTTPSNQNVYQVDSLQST
Chain of Voltage-gated potassium channel subunit beta-2 (Rattus norvegicus) (P62483 whole entry, looked up): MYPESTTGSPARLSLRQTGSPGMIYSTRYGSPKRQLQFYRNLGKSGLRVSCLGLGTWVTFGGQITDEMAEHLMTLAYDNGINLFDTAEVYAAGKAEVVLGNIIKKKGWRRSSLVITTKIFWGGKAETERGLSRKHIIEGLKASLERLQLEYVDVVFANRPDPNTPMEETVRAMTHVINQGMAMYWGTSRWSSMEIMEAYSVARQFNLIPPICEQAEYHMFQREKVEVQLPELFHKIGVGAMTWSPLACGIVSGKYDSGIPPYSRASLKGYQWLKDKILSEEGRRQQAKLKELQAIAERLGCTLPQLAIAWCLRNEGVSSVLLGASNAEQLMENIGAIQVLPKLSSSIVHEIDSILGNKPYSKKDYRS

With NC1(C(=O)O)CCCCC1 the inhibition [1] was -2.27% (inactive).
With CCCN(CCC)CCc1cccc2c1CC(=O)N2 the inhibition [1] was 4.03% (inactive).
For CC(=O)O[C@]1(C(C)=O)CC[C@H]2[C@@H]3C=C(Cl)C4=CC(=O)CC[C@]4(C)[C@H]3CC[C@@]21C, the inhibition of aggregation [2] was -13.1% (inactive), the nuclei count [2] was 100% and the inhibition [3] was -108% (inactive). It also gave a nuclei count [3] of 126%, a z-score [4, 12] of -0.773 and a z-score [4, 13] of -0.174. For the same compound, the z-score [4, 14] was -0.613, the inhibition [5] was 5.79% (inactive) and the fluorescence slope [6] was -0.438 (inactive). The NADPH fluorescence slope [7] was -6.7e-05 (inactive), the slope [8] was 0.00452 (inactive) and the inhibition [1] was 8.01% (inactive). The inhibition [9] was -5.93% (inactive) and the inhibition [10] was 38.2% (inactive).
With O=c1[nH]c2ccccc2n1CCCN1CCN(C(c2ccccc2)c2ccccc2)CC1 the inhibition of aggregation [2] was 0% (inactive), the nuclei count [2] was 107% and the inhibition [3] was -139% (inactive). For the same compound, the nuclei count [3] was 123%, the z-score [4, 12] was -0.406 and the z-score [4, 13] was -0.951. For the same compound, the z-score [4, 14] was 1.42, the inhibition [5] was 1.48% (inactive) and the fluorescence slope [6] was -0.492 (inactive). The NADPH fluorescence slope [7] was 1.6e-07 (inactive), the slope [8] was 0.00471 (inactive) and the outcome [11] was “inactive”. The inhibition [1] was 0.779% (inactive) and 19.8% (inactive), the inhibition [9] was 18.3% (inactive) and the inhibition [10] was 35.4% (inactive).
With CNC(=O)Oc1ccc2c(c1)[C@]1(C)CCN(C)[C@@H]1N2C the inhibition of aggregation [2] was 21.6% (inactive), the nuclei count [2] was 88.6% and the inhibition [3] was -22.9% (inactive). It also gave a nuclei count [3] of 104%, a z-score [4, 12] of -2.43 and a z-score [4, 13] of -0.577. The z-score [4, 14] was -0.583, the inhibition [5] was -6.41% (inactive) and the fluorescence slope [6] was -0.435 (inactive). For the same compound, the NADPH fluorescence slope [7] was 1.7e-05 (inactive), the slope [8] was 0.00657 (inactive) and the outcome [11] was “inactive”. The inhibition [1] was -0.375% (inactive) and -9.03% (inactive), the inhibition [9] was 15.2% (inactive) and the inhibition [10] was 36.1% (inactive).
With Cc1cccc(N2CN=c3s/c(=C\c4ccncc4)c(=O)n3C2)c1 the inhibition of aggregation [2] was 13.2% (inactive), the nuclei count [2] was 99.6% and the inhibition [3] was -56.6% (inactive). The nuclei count [3] was 121%, the z-score [4, 12] was -0.505 and the z-score [4, 13] was -1.69. For the same compound, the z-score [4, 14] was 1.18, the inhibition [5] was -10.5% (inactive) and the fluorescence slope [6] was -0.334 (inactive). For the same compound, the NADPH fluorescence slope [7] was 5.8e-06 (inactive), the slope [8] was 0.00412 (inactive) and the outcome [11] was “inactive”. The inhibition [1] was 22.1% (inactive), the inhibition [9] was 10.3% (inactive) and the inhibition [10] was -3.47% (inactive).
For Cc1ncc([N+](=O)[O-])n1CCO, the inhibition of aggregation [2] was 7.7% (inactive), the nuclei count [2] was 76.5% and the inhibition [3] was -67% (inactive). For the same compound, the nuclei count [3] was 110%, the z-score [4, 12] was 0.289 and the z-score [4, 13] was -1.84. For the same compound, the z-score [4, 14] was 1.07, the inhibition [5] was -5.24% (inactive) and the fluorescence slope [6] was -0.491 (inactive). For the same compound, the NADPH fluorescence slope [7] was -8.5e-05 (inactive), the slope [8] was 0.00488 (inactive) and the outcome [11] was “inactive”. For the same compound, the inhibition [1] was 1.99% (inactive), the inhibition [9] was 8% (inactive) and the inhibition [10] was 25.4% (inactive).
In the case of COc1cc(C2Oc3cc(C4Oc5cc(O)cc(O)c5C(=O)C4O)ccc3OC2CO)ccc1O (stereo unspecified), the inhibition of aggregation [2] is reported as 15.4% (inactive), the nuclei count [2] is reported as 94.5% and the inhibition [3] is reported as -86.6% (inactive). For the same compound, the nuclei count [3] was 118%, the z-score [4, 12] was -0.357 and the z-score [4, 13] was 0.711. For the same compound, the z-score [4, 14] was -0.479, the inhibition [5] was -8.38% (inactive) and the fluorescence slope [6] was -0.479 (inactive). For the same compound, the NADPH fluorescence slope [7] was 1.9e-05 (inactive), the slope [8] was 0.00477 (inactive) and the outcome [11] was “inactive”. For the same compound, the inhibition [1] was -8.52% (inactive), the inhibition [9] was -16.8% (inactive) and the inhibition [10] was -16.2% (inactive).
In the case of CCn1cc(C(=O)O)c(=O)c2cnc(N3CCNCC3)nc21, the inhibition of aggregation [2] is reported as 1.6% (inactive), the nuclei count [2] is reported as 108% and the inhibition [3] is reported as -26.1% (inactive). For the same compound, the nuclei count [3] was 127%, the z-score [4, 12] was 0.597 and the z-score [4, 13] was 0.614. For the same compound, the z-score [4, 14] was 0.576, the inhibition [5] was 14.6% (inactive) and the fluorescence slope [6] was -0.512 (inactive). The NADPH fluorescence slope [7] was -1.1e-05 (inactive), the slope [8] was 0.00483 (inactive) and the outcome [11] was “inactive”. The inhibition [1] was -9.24% (inactive), the inhibition [9] was 4.06% (inactive) and the inhibition [10] was 33.1% (inactive).
For O=c1n(CCCN2CCN(c3cccc(Cl)c3)CC2)nc2ccccn12, the inhibition of aggregation [2] was 32% (inactive), the nuclei count [2] was 90% and the inhibition [3] was -117% (inactive). The nuclei count [3] was 124%, the z-score [4, 12] was -0.214 and the z-score [4, 13] was -1.66. For the same compound, the z-score [4, 14] was 0.38, the inhibition [5] was -5.24% (inactive) and the fluorescence slope [6] was -0.359 (inactive). For the same compound, the NADPH fluorescence slope [7] was -2.9e-05 (inactive), the slope [8] was 0.00504 (inactive) and the outcome [11] was “inactive”. For the same compound, the inhibition [1] was 7.63% (inactive) and 123% (active), the inhibition [9] was 10.6% (inactive) and the inhibition [10] was 31.8% (inactive).
